This is part of a sample that, as a whole, favours compounds with a hit. Of some 79,000 tested, about 15% had one in any assay. Values without a mark were called inactive. Calls of active or inactive are those of the source. Rule as the data show it: active = growth inhibition above about 70%; inactive = the rest.
What was measured:
[1] = NCI Yeast Anticancer Drug Screen. Data for the rad50 strain (AID 155);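 also: 0% = growth of vehicle-only cultures of the same strain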; conditions: S. cerevisiae rad50 strain growth inhibition, hits give high values
In short: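 Compounds were tested on a yeast strain with an engineered DNA damage repair alteration; the reported value is growth inhibition normalised to vehicle treatment.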

[2] = NCI Yeast Anticancer Drug Screen. Data for the mec2-1 strain (AID 157); conditions: S. cerevisiae mec2-1 strain, hits give high values
In short: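 Using mec2-1 yeast: add compound, measure growth, express inhibition versus vehicle-treated cultures.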

[3] = NCI Yeast Anticancer Drug Screen. Data for the sgs1 mgt1 strain (AID 161);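 also: 0% = growth of cultures given vehicle only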; conditions: S. cerevisiae sgs1 mgt1 strain, hits give high values
In short: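 Compounds are added to genetically altered yeast, and growth is compared with cultures given vehicle alone to give percent inhibition.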

[4] = NCI Yeast Anticancer Drug Screen. Data for the cln2 rad14 strain (AID 165);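 also: 0% = growth equal to vehicle treated cultures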; conditions: S. cerevisiae cln2 rad14 strain, hits give high values
In short: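 Yeast strain cln2 rad14, bearing defects in cell cycle control and DNA repair, serves as the test system; values reflect growth inhibition compared with vehicle.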

[5] = NCI Yeast Anticancer Drug Screen. Data for the mlh1 rad18 strain (AID 175); conditions: S. cerevisiae mlh1 rad18 strain growth inhibition, hits give high values
In short: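 Steps: expose repair-defective yeast to compound; measure growth; express inhibition against vehicle-treated controls.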

[6] = NCI Yeast Anticancer Drug Screen. Data for the bub3 strain (AID 167); conditions: S. cerevisiae bub3 mutant strain, hits give high values
In short: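 Growth of a checkpoint-deficient yeast mutant is measured after compound exposure. Values represent inhibition relative to vehicle.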

[7] = at 5.0 µM (retest, dose inferred, filed as 0.5)
[8] = at 50.0 µM (retest, dose inferred, filed as 5.0)

Structure (SMILES) | growth inhibition [1, 7] | growth inhibition [1, 8] | growth inhibition ([1]; at 50.0 µM) | growth inhibition [2, 7] | growth inhibition [2, 8] | growth inhibition ([2]; at 50.0 µM) | growth inhibition [3, 7] | growth inhibition [3, 8] | growth inhibition ([3]; at 50.0 µM) | growth inhibition [4, 7] | growth inhibition [4, 8] | growth inhibition ([4]; at 50.0 µM) | growth inhibition [5, 7] | growth inhibition [5, 8] | growth inhibition ([5]; at 50.0 µM) | growth inhibition [6, 7] | growth inhibition [6, 8] | growth inhibition ([6]; at 50.0 µM)
COc1cc(NC(=O)C2=C(C)NC(C)=C(C(=O)Nc3cc(OC)c(Cl)cc3OC)C2c2cccc([N+](=O)[O-])c2)c(OC)cc1Cl | -24% | 96% (active) | 96.7% (active) | 5% | 97% (active) | 76.3% (active) | 6% | 95% (active) | 96.9% (active) | -31% | 96% (active) | 95.8% (active) | -14% | 96% (active) | 96.9% (active) |  |  | 
CC1=NN(c2ccccc2)C(=O)C1(Br)Br | 37% | 64% | 92.7% (active) | 44% | 71% (active) | 94% (active) | 23% | 99% (active) |  | 43% | 99% (active) |  |  |  |  | 49% | 98% (active) | 
CN(C)CCSC1=Nc2ccc(Cl)cc2C(c2ccccc2Cl)N(C)C1 (stereo unspecified) | 8% | 80% (active) | 96.7% (active) | 3% | 47% | 95.7% (active) | 3% | 78% (active) | 88.3% (active) | 4% | 27% | 80.2% (active) | 10% | 84% (active) | 95.8% (active) | 0% | 82% (active) | 97% (active)
CCN(CC)CC(O)CNc1ccc(NCC2CO2)c2c1C(=O)c1ccccc1C2=O (stereo unspecified) | 71% (active) | 76% (active) | 34.1% | 23% | 79% (active) | 25.6% | 76% (active) | 84% (active) | 48.8% | 49% | 83% (active) | 56% | 52% | 74% (active) | 59% |  |  | 
CCOc1ccc2c(c1)/C(=C\C=C\C1CC(C)C3CC(OCC)CCC3N1CC)CC(C)N2CC (stereo unspecified) | -7% | 85% (active) | 28.6% | -1% | 88% (active) | 88.2% (active) | -10% | 92% (active) | 33.9% | 0% | 83% (active) | 83% (active) | 0% | 86% (active) | 81.5% (active) | 4% | 82% (active) | 83.7% (active)
O=C1CCC2(C=C(Br)C(=O)C(Br)=C2)O1 | 42% | 87% (active) | 91.8% (active) | 46% | 96% (active) | 93.5% (active) | 92% (active) | 99% (active) |  | 91% (active) | 99% (active) |  | 31% | 94% (active) | 92.3% (active) | 92% (active) | 100% (active) | 
CC1(c2ccc(O)cc2)CCC(C(C)(C)c2ccc(O)cc2)CC1 (stereo unspecified) | 41% | 99% (active) | 90.5% (active) | 46% | 100% (active) | 91.9% (active) | 80% (active) | 97% (active) |  | 60% | 97% (active) |  | 44% | 100% (active) | 91.1% (active) | 89% (active) | 96% (active) | 
S=C(SSC(=S)N1CCOCC1)N1CCOCC1 | 97% (active) | 99% (active) | 99.3% (active) | 99% (active) | 100% (active) | 99.6% (active) | 99% (active) | 99% (active) | 99.2% (active) |  |  |  | 98% (active) | 99% (active) | 99.5% (active) | 98% (active) | 99% (active) | 99.5% (active)
Nc1c(N)c(Cl)c(Cl)c(Cl)c1Cl | 38% | 84% (active) | 87% (active) | 58% | 91% (active) | 91.6% (active) | 20% | 96% (active) |  | 43% | 97% (active) |  | 33% | 83% (active) | 87.3% (active) | 32% | 98% (active) | 
CCCOC(=O)c1nc(N(CC2CCCCC2)C(=O)NC)sc1/N=C/c1ccccc1 | 67% | 86% (active) | 5.15% | 62% | 90% (active) | -18.9% | 45% | 91% (active) | 4.25% | 68% | 88% (active) | 37.9% | 73% (active) | 92% (active) | -10.2% | 77% (active) | 92% (active) | 10.8%

Source: PubChem BioAssay (NCI)
